Source: PubChem
Shown is part of a subset that was picked to be rich in hits.
Autofluor counter: flagged as autofluorescent in microsphere protease counterscreen; fluorescence intensity (concentration not given with the values); 3.1% of 360,000 active; compound autofluorescence counterscreen, microsphere flow cytometry; stronger effect = higher value; AID 624483; in the data active = fluorescence intensity above about 16000; inconclusive = no clear call, values can overlap the other calls
Anthrax LF prot: blocks Bacillus anthracis lethal factor protease; 0.12% of 360,000 active; AID 588501; multiplex microsphere protease cleavage assay, LF; inhibition, % at 10 µM; note: plate controls were buffer without enzyme for full effect and enzyme alone for no effect
TcdB inh: blocks C. difficile toxin B glycohydrolase activity; AID 652162; 0.24% of 350,000 active; TcdB glycohydrolase enzymatic assay, plate reader; inhibition, % at 9.99 µM; P18177; in the data active = inhibition above about 10%
BoNT-F LC inh: inhibitors of Botulinum neurotoxin F light chain protease; Multiplex microsphere protease cleavage assay, flow cytometry; inhibition, % at 10 µM; 0.22% of 360,000 active; AID 588497; in the data active = inhibition above about 35%, passing the limit was not always enough; inconclusive = no clear call, values can overlap the other calls; note: plate controls were buffer without enzyme for full effect and enzyme alone for no effect
BoNT A protease: inhibitors of Botulinum neurotoxin A light chain protease; multiplex microsphere protease substrate cleavage, flow cytometry; 0.17% of 360,000 active; AID 588499; inhibition, % at 10 µM; note: plate controls were buffer without enzyme for full effect and enzyme alone for no effect
* = called active by the depositor. Cut-off read from the data, not from the text of the source, unless noted: active = inhibition above about 30%; inconclusive = no clear call, values can overlap the other calls; inactive = below that.

CC(C)CC#Cc1ccc2c(c1)O[C@H](CN(C)C(=O)c1ccccc1F)[C@@H](C)CN([C@H](C)CO)S2(=O)=O was read as TcdB inh 1.
For CO[C@@H]1CC[C@@H]2CCN(C)C(=O)CCCN(C)C(=O)c3cc(C#N)ccc3OC[C@@H]1O2 the results were TcdB inh 0.
For CCn1c(CN2CCN(C(=O)c3ccco3)CC2)nc2c1c(=O)n(C)c(=O)n2C the results were Autofluor counter 21356*, Anthrax LF prot 1, BoNT-F LC inh 5 and BoNT A protease inconclusive.
Screening C=CCNC(=O)Cn1nc(-c2ccccc2)ccc1=O returned Autofluor counter 8262, Anthrax LF prot -7, TcdB inh 1, BoNT-F LC inh 8 and BoNT A protease 3.
Screening O=C(CCl)Nc1ccc(Oc2cnc3ccccc3n2)cc1 returned Autofluor counter 21837*, Anthrax LF prot 0, BoNT-F LC inh 5 and BoNT A protease 3.
C[C@H](CO)N1C[C@H](C)[C@H](CN(C)S(=O)(=O)c2ccc(F)cc2)OCCCC[C@H](C)Oc2ccc(NC(=O)c3ccncc3)cc2C1=O was read as TcdB inh 1.
COc1ccc(C#Cc2ccc3c(c2)O[C@H](CN(C)C(=O)c2ccccn2)[C@@H](C)CN([C@@H](C)CO)S3(=O)=O)cc1 was read as TcdB inh -1.
COc1ccccc1C1(CC(=O)N2CCCCC2)CCOC(C(C)C)C1 (stereo unspecified) was read as Autofluor counter 16312*, Anthrax LF prot 3, BoNT-F LC inh -2 and BoNT A protease 0.
Screening COC(=O)c1ccccc1S(=O)(=O)N(CCCO)Cc1cc2c(C)ccc(C)c2[nH]c1=O returned Autofluor counter 22748*, Anthrax LF prot -6, TcdB inh 2, BoNT-F LC inh 2 and BoNT A protease -1.
For c1ccc(-n2nnnc2SCc2ccccn2)cc1 the results were Autofluor counter 8801, Anthrax LF prot 11, BoNT-F LC inh -1 and BoNT A protease 0.
For O=C1N(Cc2cccc(Cl)c2)C[C@@H]2C[C@@H](c3cccc4ncccc34)N3CCC[C@@]123 the results were Autofluor counter 4913, Anthrax LF prot -2, BoNT-F LC inh -6 and BoNT A protease -1.
`FC(F)(F)c1cccc(Oc2ccc3c(C(F)(F)F)cc(C(F)(F)F)nc3n2)c1` gave Autofluor counter 21842*, Anthrax LF prot -2, TcdB inh 0, BoNT-F LC inh 1 and BoNT A protease inconclusive.
Screening O=C1CS(=O)(=O)C(c2ccccc2)N1c1ccc(-c2ccccc2)cc1 (stereo unspecified) returned TcdB inh -1.
`COc1ccc(NC(=O)c2cc(-c3cccc(OC)c3)on2)cc1` gave Autofluor counter 6077, Anthrax LF prot 4, TcdB inh 1, BoNT-F LC inh -14 and BoNT A protease 0.
`COC(=O)C[C@@H]1CC[C@@H]2[C@@H](COc3ccc(NC(=O)c4cccc(F)c4)cc3C(=O)N2C)O1` gave TcdB inh 1.
For COCC(=O)Nc1ccc2c(c1)[C@@H]1C[C@@H](CC(=O)O)O[C@H](CO)[C@@H]1O2 the results were TcdB inh -1.
`C[C@@H]1CN([C@@H](C)CO)S(=O)(=O)c2ccc(C3=CCCC3)cc2O[C@H]1CN(C)Cc1ccccn1` gave TcdB inh 1.
For CCCC#Cc1ccc2c(c1)O[C@@H](CN(C)C(=O)Nc1ccccc1F)[C@@H](C)CN([C@@H](C)CO)S2(=O)=O the results were TcdB inh 0.
CCCCSc1nnc(-c2ccc(NC(=O)CCc3ccccc3)cc2)n1C was read as Autofluor counter 20381*, Anthrax LF prot -11, BoNT-F LC inh 5 and BoNT A protease 3.
Screening COc1ccc(NC(=O)N(C)C[C@H]2Oc3ccc(NC(=O)Nc4ccc(C(F)(F)F)cc4)cc3CC(=O)N([C@H](C)CO)C[C@@H]2C)cc1 returned TcdB inh 0.
`O=C(Cc1ccccc1)NCC(=O)N1CCCCCC1` gave Autofluor counter 22214*, Anthrax LF prot 2, BoNT-F LC inh 3 and BoNT A protease 2.
For COc1ccc(CCNC(=O)c2ccc(N3CCCC3=O)cc2)cc1OC the results were Autofluor counter 21331*, Anthrax LF prot 0, TcdB inh -2, BoNT-F LC inh -6 and BoNT A protease -4.
`CCC(=O)c1cc2c(cc1NC(=O)c1ccc(C)cc1)OCCO2` gave Autofluor counter 20255*, Anthrax LF prot 0, BoNT-F LC inh 5 and BoNT A protease inconclusive.
Screening Cc1ccc(-n2sc3ccccc3c2=O)cc1S(=O)(=O)N1CCCCC1 returned Autofluor counter 3545, Anthrax LF prot 2, TcdB inh 1, BoNT-F LC inh 10 and BoNT A protease 32*.
For COCC#Cc1cnc2c(c1)C(=O)N([C@H](C)CO)C[C@@H](C)[C@@H](CN(C)C(=O)NC1CCCC1)O2 the results were TcdB inh 0.
For Cc1cc(NC(=O)c2ccc(Cl)cc2Cl)n(CCC#N)n1 the results were Autofluor counter 4241, Anthrax LF prot 0, TcdB inh 2, BoNT-F LC inh 3 and BoNT A protease 0.
Screening Cc1cc(=O)oc2cc(OCC(=O)NCc3ccncc3)ccc12 returned Autofluor counter 10891, Anthrax LF prot -2, TcdB inh 2, BoNT-F LC inh -6 and BoNT A protease 0.
`Cc1nc2ccccc2c2oc(C(=O)N3CC(C)CC(C)C3)cc12` (stereo unspecified) gave Autofluor counter 5918, Anthrax LF prot -1, TcdB inh 1, BoNT-F LC inh -5 and BoNT A protease 0.
Screening CCN1[C@@H]2Cn3c(ccc(C4=CCCCC4)c3=O)[C@H]1[C@@H](C(=O)NCCc1ccncc1)[C@@H]2CO returned TcdB inh 0.
Screening O=C(NCCO)C1(c2ccc(Cl)cc2)CCCC1 returned Autofluor counter 24150*, Anthrax LF prot -2, BoNT-F LC inh -2 and BoNT A protease -2.
`CN(C)c1ccc(NC(=O)c2sc(SCC(=O)Nc3nccs3)nc2N)cc1` gave Autofluor counter 23476*, Anthrax LF prot -3, BoNT-F LC inh -5 and BoNT A protease -1.
`CS(=O)(=O)N(CC(=O)O)c1ccc(Oc2ccccc2)cc1` gave Autofluor counter 20680*, Anthrax LF prot -4, BoNT-F LC inh 0 and BoNT A protease 0.
`CCOC(=O)c1ccc(NC(=O)NC(C)C2CCCO2)cc1` (stereo unspecified) gave Autofluor counter 21999*, Anthrax LF prot -1, BoNT-F LC inh 4 and BoNT A protease 3.
CCOC(=O)C(Oc1ccc2c(-c3ccc(OC)cc3)cc(=O)oc2c1C)c1ccccc1 (stereo unspecified) was read as Autofluor counter 22308*, Anthrax LF prot -2, BoNT-F LC inh -4 and BoNT A protease inconclusive.
O=C(Nc1cccc(F)c1)c1cccc(S(=O)(=O)N2CCOCC2)c1 was read as Autofluor counter 24090*, Anthrax LF prot -6, BoNT-F LC inh -3 and BoNT A protease -2.
